This passage reports INHIBITION results from ChEMBL document CHEMBL4513216, “Probing the Open Global Health Chemical Diversity Library for Multistage-Active Starting Points for Next-Generation Antimalarials” (ACS Infect Dis, 2020).

The whole screen tested about 68,000 compounds, of which about 2,700 (4%) showed an effect of 50% or more. The entries come from a sample that favours strong results as a whole.

In this test the test system is Plasmodium berghei. In words: Screen against P. berghei liver stage (PbLuc), transformed with Luciferase, at 2uM. The format is functional, HepG2. The following applies: tested at 2 uM.
In the case of `O=C([C@@H]1CCO[C@@H]2CCN(Cc3cccs3)C[C@H]21)N1CCCCO1`, the INHIBITION is on record as 27.44%.
The same measure for `CC1CCN(C(=O)[C@H]2CC[C@@H]3[C@@H](CCN3Cc3nccs3)O2)CC1`: 53.46%.
Regarding `OCC(O)CN1CCc2onc(-c3ccc(C(F)(F)F)cc3)c2C1` (stereo not drawn), the INHIBITION is reported as -83.25%.
Next, `COc1ccc(C(=O)CCc2nc(C3CC3)no2)cc1`: 9.43%.
The same measure for `COCCN(Cc1nccs1)C(=O)c1cc(-c2ccc(C)s2)n[nH]1`: 31.51%; for `COc1ccc2c(c1)C1(CCN(Cc3cccnc3)CC1)N(C)CC2`: 64.92%; for `Cc1nc(N2CCN(S(C)(=O)=O)CC2)cc(-n2cnc(C)c2C)n1`: 43.32%.
The same measure for `Cc1ccn(CCC(=O)NCCc2ccco2)n1`: -0.14%.
Consider `CCOc1ncccc1C(=O)N1CCCC(n2nc(C)cc2C)C1` (stereo not drawn), for which the INHIBITION was 58.29%.
Consider `C[C@@H]1CN(C(=O)CCc2nncn2C)CC[C@@]1(O)C1CCC1`, for which the INHIBITION worked out at 12.43%.
Turning to `O=C(c1ccsc1)N1CCC2(CCN(Cc3ccccn3)C2=O)C1` (stereo not drawn), the INHIBITION is given as 57.85%.
On to `COc1cc(C(=O)N2CCCS2(=O)=O)ccc1C`, for which the INHIBITION is reported as 9.9%.
Next, `Cc1ccoc1C(=O)N1C[C@@H]2[C@@H](C1)OCC(=O)N2Cc1cccnc1`: -2.91%; `Cn1ccc2ccnc(CC3CN(C(=O)c4cscn4)C3)c21`: 52.82%; `CC(C)c1nnc2n1CCN(C(=O)c1ccc3c(c1)CCC3)C2`: 9.17%.
On to `CC(=O)Nc1nc(C2CCN(C(=O)C3CCC3)CC2)cs1`, for which the INHIBITION is recorded as -49.56%.
The same measure for `CCc1ccc(O)c(C(=O)N2CCN(CC(=O)N(C)C)CC2)c1`: 55.26%; for `CCc1nnsc1C(=O)N(C)Cc1nnc2n1CCC2`: -8.74%.
Turning to `CN1CCN(Cc2cnc(S(=O)(=O)CC3CC3)n2CC2CCCO2)CC1` (stereo not drawn), the INHIBITION was 1.8%.
For the compound `Cc1cc(C(=O)N2C[C@@H]3COC[C@]3(CN(C)C)C2)c(C)o1`, the INHIBITION is 39.57%.
Turning to `O=C(C1CC1)N1CCC(O)(CN2CCN(c3ccccc3)CC2)C1` (stereo not drawn), the INHIBITION is on record as 0.64%.
Next, `Cc1noc(CN(CCO)Cc2cc(Br)ccc2F)n1`: -18.92%; `CCn1c(C)nnc1CN(C)C1CCN(Cc2nnc(C3CC3)o2)C1` (stereo not drawn): 12.75%; `O=C(NCc1cc(N2CCOCC2)ncn1)c1cccc(CO)n1`: -15.77%.
Next, `c1ccc(-n2cc(CNCC3CCCN3c3cccnn3)cn2)cc1` (stereo not drawn): -7.13%.
As for `CCc1nc(NC(=O)NCCc2cccc(C)n2)nn1C`, the INHIBITION is reported as 21.14%.
With `COc1ccc(CC(=O)N2CCCC(c3nncn3C)C2)cc1` (stereo not drawn), the INHIBITION is recorded as 14.26%.
Next, `O=C(c1cnccn1)N1C[C@@H]2CCN(c3cnccn3)C[C@@H]2C1`: 24.95%; `COc1ccc(NC(=O)C(c2ccc(OC)cc2)N2CCOCC2)cc1` (stereo not drawn): 27.22%; `Cc1cccc(C(C(=O)N(C)Cc2ccon2)N(C)C)c1` (stereo not drawn): -2.69%.
For `Cc1nc(O)c2nnn(C[C@H]3CCCN3C(=O)C3CCCC3)c2n1`, the INHIBITION is listed as 50.32%.
Take `CN(C)C(=O)Cc1ccccc1NCc1noc(-c2ccccc2)n1`: the INHIBITION is 22.19%.
Next, `CC(NC(=O)NCc1cccnc1N(C)C)c1cccs1` (stereo not drawn): 51.31%.
The same measure for `CC(C)c1nnc2n1CCN(Cc1ncc(-c3ccccc3)o1)C2`: -58.75%.
Next, `c1cc(CCN2CCN(c3ccc4nncn4n3)CC2)ccn1`: -1.88%; `O=C(NCc1ccco1)N1CCC(n2ccc(C(F)(F)F)n2)CC1`: -43.09%; `O=S(=O)(c1cccs1)N1CC[C@H]2[C@H]1CCN2c1ncccn1`: 56.76%.
In the case of `COC(=O)[C@@H]1CN(C(=O)Nc2ccccc2)CCN1C(C)=O`, the INHIBITION was -21.22%.
Next, `COc1ccc(C(C(=O)O)N2CCC(O)(c3cccnc3)CC2)cc1F` (stereo not drawn): -38.97%; `Cn1c(=O)c2c(n3ncnc13)NC(=O)CC2c1cccc(F)c1` (stereo not drawn): 5.31%.
Next, `CC(=O)N1CCN(Cc2nccs2)CC2(CC(=O)N(C)C2)C1` (stereo not drawn): 26.01%; `COc1ccccc1CCNC(=O)N(C)C(C)CS(C)(=O)=O` (stereo not drawn): 50.46%.
Next, `COc1cc(C2SCC(=O)Nc3n[nH]cc32)cc(OC)c1O` (stereo not drawn): -33.37%.
Take `O=C(Nc1ccccc1)N1C2CCC(O)(CC2)C1CN1CCOCC1` (stereo not drawn): the INHIBITION worked out at 11.94%.
For `CN(C)Cc1ccccc1Cn1cncc1-c1cnn(C)c1`, the INHIBITION is 55.3%.
Next, `Cc1cc(CNC2CCCN(Cc3noc(C4CC4)n3)C2)on1` (stereo not drawn): 7.01%; `CCc1ccc(C(=O)N2CCCC2c2nnc3n2CCCCC3)o1` (stereo not drawn): 17.33%; `CN(C)CC(=O)N1CCc2sc(C(=O)N3CCN(C)CC3)cc21`: 34.93%.
Consider `CCN(CC)CCN1CC[C@H]2OCC[C@@]2(C(=O)N2CCOCC2)C1`, for which the INHIBITION stood at 41.38%.
For the compound `Cc1cc(S(=O)(=O)Nc2cccc(I)c2)sc1C(=O)O`, the INHIBITION is reported as -21.72%.
The same measure for `COc1ccc(CC(=O)NCCCc2nnc3nc(C)cc(C)n23)cc1`: 0.54%; for `FC(F)(F)c1cccc(OC2CCN(Cc3c[nH]cn3)CC2)c1`: -6.65%.
Consider `Cc1nn(C)c(N2CCOCC2)c1CNCc1ccccc1CO`, for which the INHIBITION was 50.18%.
In the case of `CCc1[nH]c2c(CNC(=O)C3CNC(=O)C3)cc(C)cc2c1C` (stereo not drawn), the INHIBITION is on record as 53.05%.
For `Cn1ccc(NC(=O)Cc2cccc(F)c2)n1`, the INHIBITION was found to be 19.89%.
Turning to `CCOCCn1c(=O)[nH]c2cc(C(=O)N(C)Cc3nc(C)cs3)ccc21`, the INHIBITION was found to be 51.98%.
Consider `COc1cc(Cl)ccc1CNC(=O)N1CCC(n2cncn2)CC1`, for which the INHIBITION is listed as 70.27%.
The same measure for `O=C1CC[C@H]2[C@H](CCN2C(=O)N2CCCC2)N1Cc1ccncc1`: -61.95%; for `c1ccc(CN2CCOCC3(CCN(C4CCOCC4)C3)C2)cc1` (stereo not drawn): -28.17%.
On to `CN(C)c1cc(NCc2cnc3n2CCN(CC2CC2)CC3)ncn1`, for which the INHIBITION was 34.04%.
Next, `COCCCC(=O)NS(=O)(=O)c1ccc2c(c1)OCCCO2`: 54.85%; `Cc1cc(CCC2CN(Cc3ccccc3C(=O)O)CCO2)ncn1` (stereo not drawn): 0.3%.
The same measure for `Cc1nnsc1C(=O)NCCn1ccc(-c2ccncc2)n1`: -34.54%.
With `c1cnc(N2CCC3(CCN(Cc4cccnc4)CC3)CC2)nc1`, the INHIBITION is on record as 45.82%.
On to `Cc1ccc(C(=O)N2C[C@H]3CC[C@@H](C2)N(Cc2ccccc2)C3)cn1`, for which the INHIBITION stood at -17.44%.
As to `COc1ccccc1CCNC(=O)N1CCCC(c2nncn2C)C1` (stereo not drawn), the INHIBITION worked out at 18.59%.
Turning to `CC(C)Cc1cc(NC(=O)c2ccccc2F)n(C)n1`, the INHIBITION is -68.24%.
The same measure for `COc1cccc(CN2CCCCCC2c2cccs2)c1O` (stereo not drawn): 4.47%; for `Cc1cc(C)n2ncc(CN3C[C@@H](O)[C@H](Oc4ccccc4)C3)c2n1`: -0.44%.
Next, `CCN(Cc1ccncc1)CC1(O)CCN(C(=O)c2cnn(C)c2)C1` (stereo not drawn): 52.82%.
Take `Cn1cc(C(=O)N2CCOc3ccccc32)ccc1=O`: the INHIBITION was determined as -31.6%.
For `COCCN1CCCC2(CCN(c3ncnc(C)c3C)C2)C1=O` (stereo not drawn), the INHIBITION was determined as 24.05%.
As for `CCc1nsc(N2CCCN(C(=O)COc3ccccc3)CC2)n1`, the INHIBITION is -26.86%.
Take `CCc1nccn1CCCNC(=O)c1cnn(-c2ccccc2OC)c1`: the INHIBITION was -9.69%.
Next, `O=C(CCn1cccn1)NCCOc1cccc(Cl)c1`: 8.78%.
The same measure for `O=C(c1ccc(F)c(F)c1)N1CCC[C@]2(C[C@@H](OCC3CC3)CO2)C1`: 13.04%; for `Cc1noc(C)c1CN1CC[C@H]2OCC[C@@H](C(=O)NCC3CC3)[C@@H]2C1`: 6.04%.
The same measure for `O=S(=O)(NCC1OCCc2cn(CC3CCOCC3)nc21)C1CC1` (stereo not drawn): 24.43%; for `N#Cc1ccc(CNc2ncc(C#N)cc2Cl)cc1`: 51.88%.
In the case of `CCN1CCC(Cn2ccc3ccc(C(=O)OC)cc3c2=O)C1` (stereo not drawn), the INHIBITION amounted to 39.26%.
Turning to `Cc1cnn(CCC(=O)N2CCCN(c3ccccc3C#N)CC2)c1`, the INHIBITION was -43.47%.
The same measure for `COc1ccc2c(=O)ccn(CC(=O)O)c2c1`: 16.54%; for `Cc1nc(COCc2cnc3n2CCN(CC2CCC2)C3C)cs1` (stereo not drawn): 25.35%.
Next, `O=C(NCCCOCC1CC1)Nc1cccnc1N1CCOCC1`: 61.57%; `CC(C)(C)C(=O)N1CCC(n2nc(-c3ccco3)ccc2=O)CC1`: 17.8%.
As for `COc1cc(O)ccc1CN1CCN(C2CCc3ccccc3C2)CC1` (stereo not drawn), the INHIBITION is on record as 31.9%.
The same measure for `Cc1cnc(CN2CCN(c3nc(C)cs3)C(C)C2)cn1` (stereo not drawn): 50.3%; for `c1ccc(CN2CCC(CNc3ncnc4c3CCNCC4)CC2)cc1`: 70.58%.
Next, `O=C1CC(c2ccncc2)C2(CCN(Cc3ccc(F)cc3)CC2)N1` (stereo not drawn): 6.03%.
The same measure for `O=C(Cc1ccccc1)C1CCCN(Cc2cncn2C2CCCC2)C1` (stereo not drawn): 19.75%.
In the case of `Cc1ccc(C(=O)NCCNC(=O)c2cncnc2C)cc1F`, the INHIBITION is reported as -9.98%.
For the compound `CC(C)Cc1nc(CN2CCOC(Cn3cccn3)C2)no1` (stereo not drawn), the INHIBITION is recorded as -20.61%.
The same measure for `CCc1nc2c(NCC3COc4c(cccc4OC)C3)ncnc2o1` (stereo not drawn): 1.39%; for `O=C(O)c1ccn(-c2cccc(NC(=O)c3ccccc3Cl)c2)n1`: 23.43%; for `CCCc1nc(CNC2(c3nccs3)CCCC2)cs1`: 58.68%.
The same measure for `CN(Cc1ccccc1F)C(C(N)=O)c1ccccc1` (stereo not drawn): 24.62%; for `CN(C)C(=O)NCC(=O)N1CCCC2(CCC(=O)N(CC3CC3)C2)C1` (stereo not drawn): 40.61%.
The same measure for `Cc1cc(CN2C[C@@H]3COC[C@]3(c3nnc(C)o3)C2)no1`: -83.05%.
As to `CCC(O)CN1CCN(C(=O)c2sccc2C2CC2)CC1` (stereo not drawn), the INHIBITION came to 34.97%.
Next, `CCC[C@H]1CN(CCS(C)(=O)=O)C[C@@H]1NC(=O)Cn1cc(C)cn1`: 55.44%; `CCn1ncc2c1C(COC)N(C(=O)c1cccs1)CC2` (stereo not drawn): -23.14%.
As for `CCN(CCOC)C(=O)c1cc(COc2ccc3c(c2)CCCC3)on1`, the INHIBITION is given as 29.89%.
In the case of `Cc1ccc(C2c3c(n[nH]c3C)N=C3COC(=O)C32)cc1C` (stereo not drawn), the INHIBITION is reported as 28.23%.
